Results as given in PubChem BioAssay (NCI).
The panel holds about 83,000 compounds, 20% with a hit somewhere; the sample as a whole holds those more often.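 Single-dose data. Exposure time 48 hours. Values below 10 considered active.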 A number with no mark means an inactive call. The source made the active and inactive calls.

tested on: HL-60(TB) leukemia; assay: NCI-60 one-dose screen, 48 h (100 = growth as untreated, 0 = no growth, -100 = all killed); conditions: 10 µM unless noted

Row | Structure (SMILES) | growth
1 | CCn1cc(C(=O)NN=C2CCCC2)c(=O)c2ccc(C)nc21 | 98.8%
2 | COc1cc(C[C@H]2COc3cc(O)cc(O)c3C2=O)ccc1O | -35.5% (active)
3 | O=S(=O)(c1ccccc1)n1cc2c(c1-c1ccccc1)CCc1sc(Nc3ccccc3)nc1-2 | 94.1%
4 | Nc1c(C(=O)c2ccccc2)sc2nc(-c3cccs3)ccc12 | 9.36% (active)
5 | COc1ccc(Nc2nc(N)nc3c2CCN(Cc2ccc(OC)cc2OC)C3=O)cc1 | 59.1%
6 | COc1cc(C2CC(c3ccc4c(c3)OCO4)=NN2C=O)cc(OC)c1OC (stereo not given) | 0.568% (active)
7 | O=c1[nH]c(-c2ccccc2)nc(CN2CCCCC2)c1O | 84.4%
8 | COc1cc(/C=C2\CN(C)C/C(=C\c3cc(CN4CCCCC4)c(O)c(OC)c3)C2=O)cc(CN2CCCCC2)c1O | 11%
9 | C[N+](C)(CCCCCC[N+](C)(C)C1c2ccccc2-c2ccccc21)C1c2ccccc2-c2ccccc21 | 85.7%
10 | CC[N+]1(CC)CC[N+]2(CCCC(C)CC2)CC1 (stereo not given) | 101%
11 | Fc1ccc(Nc2ccc3cc(OCCCN4CCOCC4)ccc3n2)cc1F | 75.4%
12 | c1ccc(-c2c(-c3ccccc3)[n+](Cc3ccc4ccccc4c3)c(-c3cccc4ccccc34)n2Cc2ccc3ccccc3c2)cc1 | -46.8% (active)
13 | C=C1C(=O)O[C@H]2[C@H]1CC/C(Cn1cc(-c3cccc(Cl)c3)nn1)=C\CC[C@@]1(C)O[C@@H]21 | -24.9% (active)
14 | O=CNCCc1ccccc1 | 87.6%
15 | C=C(C)[C@@H]1CC[C@]2(/C=N/Nc3ccncc3)CC[C@]3(C)[C@H](CC[C@@H]4[C@@]5(C)CCCNC(C)(C)[C@@H]5CC[C@]43C)[C@@H]12 | 58.5%
16 | Nc1c(C(=O)Nc2cccc(C(F)(F)F)c2)sc2nc3c(cc12)C(O)CCC3 (stereo not given) | -0.216% (active)
17 | CC(=O)c1nn(-c2ccccc2)c(=Nc2ccccc2)cc1C | 106%
18 | CN(CC(=O)N(Cc1ccc(C2CCCCC2)cc1)c1ccc(C(=O)NO)cc1)S(=O)(=O)c1c(F)c(F)c(F)c(F)c1F | 43.6%
19 | Cc1cc2c(cc1C)[n+](Cc1ccc3ccccc3n1)cn2Cc1ccc2ccccc2n1 | -49.8% (active)
20 | CC(C)[C@H](CO)Nc1nc(Nc2ccc(C(=O)NCCNS(=O)(=O)c3cccc4c(N(C)C)cccc34)c(Cl)c2)c2ncn(C(C)C)c2n1 | -36.7% (active)
21 | CCN(CC)c1ccc(-c2cc(-c3cc(OC)c(OC)c(OC)c3)nc(N3CCC(O)CC3)c2C#N)cc1 | -14.1% (active)
22 | CCOC(=O)/C(=C/c1ccc(OC)cc1)N(CC)CC | 98%
23 | C=CCC(=O)N[C@H](/C=C/C(=O)O)Cc1ccc(-c2cc(Cl)cc(Cl)c2)cc1 | 101%
24 | CCCCC#Cc1c(I)n(C2OC(CO[Si](C)(C)C(C)(C)C)C3OC(C)(C)OC32)c(=O)[nH]c1=O (stereo not given) | -29.4% (active)
25 | Cn1c2ccccc2c2nn(Cc3ccccc3)c(=O)nc21 | 110%
